# PubChem BioAssay (NCATS)
# Values joined by “and” are separate entries in the source; they are usually repeats but may differ in a detail not shown here. Identical values can stand only once. Results filed as inconclusive are left out. Active and inactive are the calls of the source. The call rests on the fitted dose curve; in most records, active means well fitted curve in the direction sought with a large enough effect; inconclusive means small, poorly fitted or top-dose-only effect, or another doubt; inactive means no such curve, though single readings can be large; an effect the other way counts as inactive or inconclusive.
# Legend:
# [1] = Viability qHTS for spleen associated tyrosine kinase inhibitor (SYKi) drug resistant MV4-11 cells (AID 1963824); settings: SYKi-resistant MV4-11 viability, CellTiter-Glo, 72 h; series mostly up to 45 µM; further: nearly all actives have a fitted effect of over 35% in size
# Procedure, shortened: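 SYK-inhibitor-resistant MV4-11 AML cells were seeded at 500 per well onto compound and cultured 72 hours (37 °C, 5% CO2). CellTiter-Glo was then added, and after 10 min at room temperature, luminescence gave viability.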
# [2] = Cellular viability qHTS for adrenocortical cancer (ACC) cell line NCI-H295R (AID 1963990); settings: CellTiter-Glo ATP luminescence, 48 h; series mostly up to 46.1 µM; further: nearly all actives have a fitted effect of over 60% in size
# Procedure, shortened: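 Viability of NCI-H295R after 48 h of treatment (final up to 46 uM) measured through cellular ATP luminescence.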
# [3] = Quantitative highthroughput screen to assess conditional lethalithy of NOMO1 cells grown in RPMI1640 with untreated serum (RPMI+s) (AID 1963876); settings: NOMO1 AML cells in RPMI+serum, CellTiter-Glo viability, 48 h; series mostly up to 45.8 µM; further: nearly all actives have a fitted effect of over 35% in size
# Procedure, shortened: (§1)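 Each medium arm—HPLM with 10% dialyzed FBS, or RPMI1640 with 5 mM glucose and 10% untreated or dialyzed FBS—was screened against an 11-point, 3-fold compound titration for 48 h at 37 °C, with CellTiter-Glo luminescence as endpoint.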
# [4] = Quantitative highthroughput screen to assess conditional lethalithy of NOMO1 cells grown in RPMI1640 with dialyzed fetal bovine serum (RPMI+ds) (AID 1963877); settings: NOMO1 in RPMI+dialyzed FBS viability, ATP luminescence, 48 h; series mostly up to 45.8 µM; further: nearly all actives have a fitted effect of over 30% in size
# Procedure, shortened: as §1
# [5] = Quantitative highthroughput screen to assess conditional lethalithy of NOMO1 cells grown in Human Plasma-Like Medium with dialyzed fetal bovine serum (HPLM+ds) (AID 1963878); settings: NOMO1 AML cells in HPLM+ds, CellTiter-Glo viability, 48 h; series mostly up to 45.8 µM; further: nearly all actives have a fitted effect of over 35% in size
# Procedure, shortened: as §1
# [6] = Quantitative highthroughput screen to assess conditional lethalithy of P12 Ichikawa cells grown in Human Plasma-Like Medium with dialyzed fetal bovine serum (HPLM+ds) (AID 1963879); settings: ATP luminescence, 48 h; Potency: viability; series mostly up to 45.8 µM; further: nearly all actives have a fitted effect of over 35% in size
# Procedure, shortened: as §1
# [7] = Quantitative highthroughput screen to assess conditional lethalithy of P12 Ichikawa cells grown in RPMI1640 with dialyzed fetal bovine serum (RPMI+ds) (AID 1963880); settings: ATP luminescence, 48 h; Potency: P12-Ichikawa viability; series mostly up to 45.8 µM; further: nearly all actives have a fitted effect of over 35% in size
# Procedure, shortened: as §1
# [8] = Quantitative highthroughput screen to assess conditional lethalithy of P12 Ichikawa cells grown in RPMI1640 with untreated serum (RPMI+s) (AID 1963881); settings: ATP luminescence, 48 h; Potency: viability; series mostly up to 45.8 µM; further: nearly all actives have a fitted effect of over 35% in size
# Procedure, shortened: as §1
# [9] = Quantitative highthroughput screen to assess conditional lethalithy of SEM cells grown in Human Plasma-Like Medium with dialyzed fetal bovine serum (HPLM+ds) (AID 1963882); settings: SEM B-ALL cells in HPLM+ds, CellTiter-Glo viability, 48 h; series mostly up to 45.8 µM; further: nearly all actives have a fitted effect of over 35% in size
# Procedure, shortened: as §1
# [10] = Quantitative highthroughput screen to assess conditional lethalithy of SEM cells grown in RPMI1640 with unreated serum (RPMI+s) (AID 1963883); settings: SEM B-ALL cells, CellTiter-Glo viability, 48 h; series mostly up to 45.8 µM; further: nearly all actives have a fitted effect of over 35% in size
# Procedure, shortened: as §1
# [11] = Quantitative highthroughput screen to assess conditional lethalithy of SEM cells grown in RPMI1640 with dialyzed fetal bovine serum (RPMI+ds) (AID 1963884); settings: SEM B-ALL cells, RPMI+dialyzed FBS, CellTiter-Glo viability, 48 h; series mostly up to 45.8 µM; further: nearly all actives have a fitted effect of over 35% in size
# Procedure, shortened: as §1
# Potency means the concentration at half of the fitted maximal effect.
compound,measurement,setting,value
COc1cc2c(NC3CCN(C)CC3)nc(N3CCCN(C)CC3)nc2cc1OCCCN(C)C,Potency,[1],18.6 µM (active)
same,Potency,[2],inactive
CCN(CC)CCNc1ccc(CO)c2sc3ccccc3c(=O)c12,Potency,[1],3.76 µM (active)
same,Potency,[2],1030 nM (active)
CCCCCCCCCCCCCCNCCO,Potency,[1],16.8 µM (active)
same,Potency,[2],23100 nM (active)
C[C@@H]1COCCN1c1cc(-c2ccnn2C)c2ccnc(-c3ccn[nH]3)c2n1,Potency,[1],0.0934 µM (active)
same,Potency,[2],158 nM (active)
COc1ccc(-c2ccc3c(N4CCOC[C@@H]4C)nc(N4CCOC[C@@H]4C)nc3n2)cc1CO,Potency,[1],0.148 µM (active)
same,Potency,[2],178 nM (active)
O=C(N/N=C/c1ccc([N+](=O)[O-])o1)c1ccc(O)cc1,Potency,[1],16.8 µM (active)
same,Potency,[2],7310 nM (active)
O=C(NOCC(O)CO)c1ccc(F)c(F)c1Nc1ccc(I)cc1F (stereo not given),Potency,[1],0.148 µM (active)
same,Potency,[2],inactive
CC(C)OC(=O)CCCC=CC[C@@H]1[C@H](C=C[C@@H](O)COc2cccc(C(F)(F)F)c2)[C@H](O)C[C@@H]1O,Potency,[3],33200 nM (active)
C[C@@H]1C[C@H]2[C@@H]3C[C@H](F)C4=CC(=O)C=C[C@]4(C)[C@@]3(F)[C@@H](O)C[C@]2(C)[C@@]1(O)C(=O)CO,Potency,[1],2.11 µM (active)
same,Potency,[2],inactive
OCc1c[nH]c2ccccc12,Potency,[1],24.3 µM (active)
same,Potency,[2],22400 nM (active)
C=C1C(=O)O[C@@H]2[C@H]3O[C@]3(C)CC/C=C(\C)CC[C@@H]12,Potency,[1],1.86 µM (active)
same,Potency,[2],10000 nM (active)
O=C(NOCC(O)CO)c1cc(Br)c(F)c(F)c1Nc1ccc(I)cc1F (stereo not given),Potency,[1],0.59 µM (active)
same,Potency,[2],15800 nM (active)
Cc1ccc(-c2ccc3c(ccc4sc5c(c43)NC[C@@H](C)NC5=O)n2)cn1,Potency,[1],2.91 µM (active)
same,Potency,[2],28200 nM (active)
CCOC(=O)N[C@@H]1CC[C@@H]2[C@@H](C1)C[C@H]1C(=O)O[C@H](C)[C@H]1[C@H]2/C=C/c1ccc(-c2cccc(F)c2)cn1,Potency,[1],13.2 µM (active)
same,Potency,[2],inactive
O=c1cc(-c2ccccc2)oc2ccccc12,Potency,[1],21.5 µM (active)
same,Potency,[2],inactive
CN1CCC[C@@H]1CCO[C@](C)(c1ccccc1)c1ccc(Cl)cc1,Potency,[1],18.8 µM (active)
same,Potency,[2],20600 nM (active)
Fc1ccc2[nH]ccc2c1-c1nc(N2CCOCC2)c2sc(CN3CCN(CC4CC4)CC3)cc2n1,Potency,[1],5.9 µM (active)
same,Potency,[2],31600 nM (active)
C#C[C@]1(OC(C)=O)CC[C@H]2[C@@H]3CCC4=C[C@@H](OC(C)=O)CC[C@@H]4[C@H]3CC[C@@]21C,Potency,[1],21.1 µM (active) and 14.6 µM (active)
same,Potency,[2],20600 nM (active)
COCCc1ccc(OCC(O)CNC(C)C)cc1 (stereo not given),Potency,[1],inactive
same,Potency,[2],inactive
CC(=O)CC/C=C(\C)CC/C=C(\C)CC/C=C(\C)CCC=C(C)C,Potency,[1],inactive
same,Potency,[2],inactive
CO[C@H]1/C=C\O[C@@]2(C)Oc3c(C)c(O)c4c(O)c(c(C=NN5CCN(C6CCCC6)CC5)c(O)c4c3C2=O)NC(=O)C(C)=CC=C[C@H](C)[C@H](O)[C@@H](C)[C@@H](O)[C@@H](C)[C@H](OC(C)=O)[C@H]1C,Potency,[3],1660 nM (active)
same,Potency,[4],2640 nM (active)
same,Potency,[5],2350 nM (active)
same,Potency,[6],2640 nM (active)
same,Potency,[7],2640 nM (active)
CCOc1cc(C=C2C(=O)N(c3ccccc3)N=C2C)cc(Cl)c1OCC(=O)OC,Potency,[3],inactive
same,Potency,[4],inactive
same,Potency,[5],inactive
same,Potency,[6],inactive
same,Potency,[7],inactive
same,Potency,[8],inactive
NC(=O)c1ncn([C@@H]2O[C@H](CO)[C@@H](O)[C@@H]2O)c1N,Potency,[3],inactive
same,Potency,[4],inactive
same,Potency,[5],inactive
same,Potency,[6],inactive
same,Potency,[7],inactive
same,Potency,[8],inactive
CC[C@H]1OC(=O)[C@H](C)[C@@H](O[C@H]2C[C@@](C)(OC)[C@@H](O)[C@H](C)O2)[C@H](C)[C@@H](O[C@@H]2O[C@H](C)C[C@H](N(C)C)[C@@H]2O)[C@](C)(O)C[C@@H](C)CN(C)[C@H](C)[C@@H](O)[C@]1(C)O,Potency,[3],inactive
same,Potency,[4],inactive
same,Potency,[5],inactive
NS(=O)(=O)OC[C@@H]1C[C@@H](n2ccc3c(N[C@H]4CCc5ccccc54)ncnc32)C[C@H]1O,Potency,[3],526 nM (active)
same,Potency,[4],526 nM (active)
same,Potency,[5],590 nM (active)
same,Potency,[6],2960 nM (active)
same,Potency,[7],1660 nM (active)
same,Potency,[8],2090 nM (active)
same,Potency,[9],1480 nM (active)
same,Potency,[10],1480 nM (active)
same,Potency,[11],1320 nM (active)
COc1cc2ncnc(Nc3ccc(F)c(Cl)c3)c2cc1NC(=O)C=CCN1CCCCC1,Potency,[3],inactive
same,Potency,[4],inactive
